# Reference: PubChem BioAssay AID574 (The Scripps Research Institute Molecular Screening Center, 2007)
# Out of some 65,000 compounds screened, about 450 (0.69%) were called active. Only a selection was taken, and actives are over-represented in it overall. A number with no mark means an inactive call.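 The calls were made as follows: active = activation above a set limit, the screen-wide mean activation plus 3 SD (cut at about 8.5% in these data); inactive = the rest.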
# Target: 5-hydroxytryptamine receptor 1E (Homo sapiens) (UniProt P28566)
# Sequence (P28566 whole entry, looked up): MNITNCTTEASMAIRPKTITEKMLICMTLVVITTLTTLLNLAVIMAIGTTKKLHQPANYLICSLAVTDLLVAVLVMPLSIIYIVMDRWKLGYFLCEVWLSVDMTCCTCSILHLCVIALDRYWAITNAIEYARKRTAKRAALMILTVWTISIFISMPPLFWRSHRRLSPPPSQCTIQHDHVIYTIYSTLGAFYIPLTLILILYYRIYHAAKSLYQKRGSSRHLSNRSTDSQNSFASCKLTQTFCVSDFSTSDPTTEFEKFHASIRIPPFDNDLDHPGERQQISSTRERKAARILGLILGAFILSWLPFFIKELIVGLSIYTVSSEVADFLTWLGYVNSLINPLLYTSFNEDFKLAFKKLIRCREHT
# Experiment: activation of human serotonin 5HT1E receptor – cell-based, HTS, primary screen (AID 574);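 also: 100% = positive control agonist at 1 µM giving full maximal response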
# Conditions: CHO 5-HT1E Ga15 NFAT-bla reporter, FRET; at 6 µM; stronger effect = higher value
row,Compound,activation
1,Cc1ccc(P(=S)(c2ccc(C)o2)N2CCOCC2)o1,-1.7%
2,CC(=NC1CCN(Cc2ccccc2)CC1)c1c(O)n(C)c(=O)n(C)c1=O,0%
3,COc1ccccc1CN1CCN(C(=O)Cc2ccccc2)CC1,-0.5%
4,CC[N+]1(C)CCCC(OC(=O)C(O)(c2ccccc2)c2ccccc2)C1 (stereo not given),-0.1%
5,CCOP(=S)(OCC)SCOC(=O)NCC(=O)OC,-0.2%
6,Fc1cccc(F)c1CN1CCN(Cc2c(F)cccc2F)CC1,1.1%
7,O=C1NC(=O)C(C/C=C/c2ccccc2)C(=O)N1,0.1%
8,COc1ccc(CN2CCN(c3ccccc3F)CC2)c(OC)c1,54.1% (active)
9,c1ccc2sc(C3CCCNC3)nc2c1 (stereo not given),98.8% (active)
10,CC(C)c1ccc(OCC(=O)N2CCN(C)CC2)c(Br)c1,-1.2%
